# Only a selection was taken, and hits are over-represented in it overall.
# HT1080 IDH1KD tx – kills HT-1080 cells with IDH1 knockdown; HT-1080 IDH1 knockdown viability, ATP luminescence, 48 h; Potency, µM (top dose mostly 46.1 µM), inactives show at the top dose activity, negative = toxicity, actives largely listed as cytotoxic; actives 2% (n = 360,000);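 also: potency is read from the fitted curve at half-maximal effect; 0% = DMSO wells and -100% = cell-free medium wells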
#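 After a 2 h attachment period, IDH1KD HT-1080 cells took pin-transferred compound for 48 h at 37 °C; ATP-based luminescence after 10 min room-temperature reagent incubation reported viability.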
# IL1B secr inh – inhibitors of inflammasome signaling (IL-1 beta secretion). THP-1 LPS/ATP IL-1B secretion, AlphaLISA, 16 h; stronger effect = lower value. activity change, % at 57.5 µM. actives 4.7% (n = 360,000). AID 743279; in the data active = activity change below about -50%; inconclusive = mostly about -30% to -49%
#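 THP-1 cells pretreated 1 hr with compounds (up to 57.5 uM final), then stimulated with LPS (250 ng/mL final) plus ATP (1.25 mM final); secreted IL-1B measured by AlphaLISA after 16 hr, decreased signal indicating inhibition.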
# TDP1 cell CPT – growth inhibition of DT40 Tdp1-/-;hTDP1 cells with camptothecin (screen for TDP1 inhibitors); Potency, µM (highest dose often 46.2 µM), for the others: at the highest dose activity change, negative = growth inhibition, usual class: inhibitors; actives 12% (n = 420,000); chicken DT40 Tdp1-/-;hTDP1 cells + 20 nM CPT, ATP luminescence, 48 h; also: potency is read from the fitted curve at half-maximal effect; nearly all actives have a fitted effect of over 55% in size
#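 Cell growth measured by CellTiter-Glo luminescence after a minimum 48 h, 37 C compound exposure with 20 nM CPT in Tdp1-knockout DT40 cells stably expressing hTDP1, seeded 400/well; qHTS titration format.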
# HT1080-NT tox – kills 2HG-producing HT-1080-NT fibrosarcoma cells; AID 686970; Potency, µM (top dose mostly 46.1 µM), without a hit: top-dose activity, negative = less viability, hits mostly cytotoxic; HT-1080-NT fibrosarcoma viability, CellTiter-Glo ATP luminescence, 48 h; actives 1.6% (n = 360,000);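 also: NT is the 2HG producing partner of a matched IDH1 knockdown line; potency is read from the fitted curve at half-maximal effect; 0% = DMSO-treated cells and -100% = media-only wells without cells; nearly all actives have a fitted effect of over 55% in size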
#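 Read-out is CellTiter-Glo luminescence after 10 minutes at room temperature, following 48 hours' compound treatment of HT-1080-NT cells (750 cells/well, RPMI, 5% FBS, 37 degrees C).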
# 12-LOX inh – ALOX12 (human) lipoxygenase inhibition. P18054. purified 12hLO, xylenol orange hydroperoxide absorbance. Potency, µM (series often up to 108 µM), for inactives: at the highest dose activity change, negative = inhibition, actives largely listed as inhibitors. actives 1.1% (n = 580,000). AID 1671190; also: potency is read from the fitted curve at half-maximal effect
# Target sequence (P18054 whole entry, looked up): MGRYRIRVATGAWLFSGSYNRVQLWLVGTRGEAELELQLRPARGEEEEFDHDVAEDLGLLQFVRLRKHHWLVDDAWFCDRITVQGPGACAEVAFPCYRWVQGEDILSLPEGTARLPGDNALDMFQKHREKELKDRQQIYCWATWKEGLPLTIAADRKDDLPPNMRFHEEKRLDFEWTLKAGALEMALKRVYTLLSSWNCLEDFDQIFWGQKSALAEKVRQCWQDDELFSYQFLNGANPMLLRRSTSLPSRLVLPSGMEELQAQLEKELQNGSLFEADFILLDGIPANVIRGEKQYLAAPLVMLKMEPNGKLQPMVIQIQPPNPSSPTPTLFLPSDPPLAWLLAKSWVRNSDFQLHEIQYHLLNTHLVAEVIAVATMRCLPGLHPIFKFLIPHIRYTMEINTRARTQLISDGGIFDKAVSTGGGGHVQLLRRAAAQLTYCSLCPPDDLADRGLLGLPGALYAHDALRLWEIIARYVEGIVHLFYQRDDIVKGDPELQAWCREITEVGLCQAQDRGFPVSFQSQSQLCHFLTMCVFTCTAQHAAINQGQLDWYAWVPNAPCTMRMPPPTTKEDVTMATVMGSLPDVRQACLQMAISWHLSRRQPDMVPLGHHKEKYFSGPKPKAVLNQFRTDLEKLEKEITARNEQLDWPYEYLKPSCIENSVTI
#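 Purified human 12hLO (150 nM final) in 25 mM Hepes, 0.01% Triton X-100, pH 7.0 was preincubated 15 min at room temperature with compound. Then 40 uM arachidonic acid was added, 30 min. Hydroperoxide was read by Fe-XO absorbance ratio 573/405 nm.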
# DT40 TDP1 no CPT – qHTS for Inhibitors of human tyrosyl-DNA phosphodiesterase 1 (TDP1): qHTS in cells in absence of CPT | Potency, µM (highest dose often 46.2 µM), for inactives: at the highest dose activity change, negative = growth inhibition, actives largely listed as inhibitors | actives 15% (n = 420,000) | DT40 Tdp1-/- hTDP1 cells, no CPT, ATP luminescence, 48 h; also: potency is read from the fitted curve at half-maximal effect; nearly all actives have a fitted effect of over 55% in size
#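 Luminescent ATP content (CellTiter-Glo) served as the growth readout. Knockout chicken DT40 cells expressing human TDP1 were exposed to compounds without camptothecin for a minimum 48 hr at 37 °C.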
# * hit, by the source's call; ? = inconclusive; · = no result shown; [ ] = dose if it differs, or a comment. Unless noted, calls follow the shape of the dose curve; as a rule, active = well fitted curve in the direction sought with a large enough effect; inconclusive = small, poorly fitted or top-dose-only effect, or another doubt; inactive = no such curve, though single readings can be large; an effect the other way counts as inactive or inconclusive. Unless noted, % is scaled to controls: 0 for no effect and ±100 for the full control effect.
SMILES,HT1080 IDH1KD tx,IL1B secr inh,TDP1 cell CPT,HT1080-NT tox,12-LOX inh,DT40 TDP1 no CPT
COc1ccccc1N1CCN(C(=O)[C@H]2CN3CCC2C[C@@H]3Cn2cc(CCO)nn2)CC1 (stereo partly drawn),·,·,·,·,20%,·
Cc1[nH]nc2c1C(c1cccc(OCC(C)C)c1)SCC(=O)N2 (stereo not drawn),·,·,·,·,21%,·
COc1cccc2c1C(=O)c1c(O)c3c(c(O)c1C2=O)CC(O)(C(C)=NO)CC3OC1CC(N)C(O)C(C)O1 (stereo not drawn),10µM*,-97*,0.21µM*,?,1%,0.18µM*
CCOC(=O)c1ccc(NC(c2ccc(N(C)C)cc2)P(=O)(OC(C)C)OC(C)C)cc1 (stereo not drawn),-30%,9,?,-22%,-4%,29µM*
CCCCN=C[C@]12CCC(O)CC1(O)CCC1[C@@H]2CC[C@]2(C)[C@H](C3C=CC(=O)O3)CCC12O (stereo partly drawn),1.5µM*,-76*,?,1.8µM*,12%,16µM*
CCCCC(=O)OCC(=O)[C@]1(O)Cc2c(O)c3c(c(O)c2[C@@H](O[C@H]2C[C@H](NC(=O)C(F)(F)F)[C@H](O)[C@H](C)O2)C1)C(=O)c1c(OC)cccc1C3=O,·,·,1.5µM*,·,·,1.3µM*
COC(=O)c1c(-c2ccc(Cl)cc2)noc1N1CCN(c2ccc(C(C)=O)cc2)CC1,·,·,?,·,-8%,21µM*
C#CCN(C)C[C@H]1CN2CC[C@H]1C[C@@H]2CNC(=O)c1ccc(C(F)(F)F)cc1,·,·,·,·,35%[176 µM],·
O=[N+]([O-])c1cccc(CN2CCN(Cc3ccc(Br)cc3)CC2)c1,-27%,-25,?,-22%,?,-29%
Cc1cc(C)cc(Oc2nc3ccccn3c(=O)c2/C=C(\C#N)c2nc3ccccc3s2)c1,·,·,?,·,?,9.2µM*
COc1ccccc1CN1CCN(C(=O)COc2ccc3ccccc3c2)CC1,-12%,-5,?,-12%,?,-15%
COc1cccc(C2SCC(=O)Nc3c2c(C)nn3-c2ccc(C)c(Cl)c2)c1OC (stereo not drawn),·,·,21µM*,·,-21%,21µM*
C[C@]12CCC3C(CC[C@H]4CC(=O)CC[C@]34C)C1CCC2=O (stereo partly drawn),10%,16,?,8%,-3%,?
CCC(C(=O)Nc1ccccc1C(=O)OC)n1nc(C)c2c(C)n(-c3ccc(C)cc3)nc2c1=O (stereo not drawn),·,·,7.3µM*,·,-30%,12µM*
C1CC(N(CC2CC2)C2CNC2)CCO1,·,·,·,·,34%,·
Cc1cccn2c(=O)c(/C=C(\C#N)c3nc4ccccc4s3)c(Oc3ccc(F)cc3)nc12,·,·,?,·,?,21µM*
O=[N+]([O-])NC1=NCCN1Cc1ccc(Cl)nc1,-2%,17,·,5%,4%,2.6µM*
O=C1NCCOC(=O)[C@H](Cc2ccc(F)cc2)CC/C=C/C[C@H]1CC(=O)N(CCO)Cc1ccccc1,-4%,-6,?,-1%,-26%,?
O=C(c1ccc2c(c1)OCO2)N1[C@H]2CC[C@@H]1c1cnc(-c3ccccc3)nc1C2,·,·,·,·,-5%,·
Cc1ccc(C)c(N2CCN(C(=O)C3CCN(Cc4nc(-c5cccc(Cl)c5)oc4C)CC3)CC2)c1,·,·,9.2µM*,·,?,6.5µM*
COc1ccc(CN2Cc3cnnn3-c3ccccc3C2c2ccccc2)cc1 (stereo not drawn),?,6,16µM*,?,-4%,16µM*
O=S(=O)(NCc1ccncc1)c1ccc(F)c(F)c1,-17%,2,10µM*,2%,-3%,6.5µM*

# Screening results: PubChem, National Center for Advancing Translational Sciences (NCATS)
